SDO1 yeast rescue: compounds rescuing growth of sdo1-depleted yeast, bone marrow failure model; S. cerevisiae sdo1-depleted JHY4D growth rescue, OD600 30 h; stronger effect = higher value; pdr5 snq2 efflux-pump mutant strain; AID 817; z-score at 10 µM; 140,000 tested, 0.21% active;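 active means z-score above 3 at both the 24 hr and the 30 hr optical density reads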;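 further: z-score against mean and SD of all compound wells on the same plate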
cytoskel mod: alters cytoskeleton assembly in HUVEC cells; AID 836; HUVEC TNFa F-actin phalloidin imaging, high content; inhibition, % at 2 µM; 91,000 tested, 0.18% active;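 active means inhibition above the batch mean plus 3 SD and confirmed as a hit by visual image inspection, cut at about 30% in these data, passing the limit was not always enough; inconclusive means above the inhibition threshold but rejected on visual inspection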
HUVEC tox TNFa: HUVEC cytotoxicity counter-screen, TNF alpha stimulated; HUVEC TNFalpha-stimulated, Hoechst cell count, imaging; 93,000 tested, 0.17% active; cell count reduction, % at 2 µM;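 active means cell count reduction exceeding the screen mean by over 5 SD, scaled to untreated wells per plate, cut at about 78% in these data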;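 further: cells counted after 24 h of TNF alpha exposure following the 1 h pretreatment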
E-sel TNF inh: blocks E-selectin expression induced by TNF alpha; inhibition, % at 2 µM; 120,000 tested, 0.71% active; AID 1246; HUVEC TNFa-induced E-selectin immunofluorescence, high content;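 active means inhibition above the batch mean plus 3 SD, and confirmed as a hit on visual image review, cut at about 43% in these data; inconclusive means passes the inhibition cutoff but fails visual image review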;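 further: 0% = TNF-stimulated DMSO wells and 100% = unstimulated control wells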
VCAM1 TNFa inh: reduces TNF alpha induced VCAM1 expression in HUVEC | HUVEC TNFa-induced VCAM-1 immunofluorescence, high-content imaging | inhibition, % at 2 µM | 95,000 tested, 0.48% active;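 active means inhibition above the batch mean plus 3 SD, with images confirmed as a hit by eye, cut at about 37% in these data; inconclusive means inhibition above that limit but hit not confirmed in images; inactive means inhibition not above that limit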;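 further: 0% = TNF-stimulated DMSO wells and 100% = unstimulated control wells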
Phagocytosis inh: macrophage phagocytosis inhibition | AID 1029 | inhibition, % at 5 µM | J774A.1 macrophage IgG-bead phagocytosis, imaging | 110,000 tested, 0.07% active;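 active means inhibition above the mean of the plate negative controls plus 5 SD, cut at about 13% in these data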;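 further: phagocytic index as fraction of beads internalized from green versus red external bead signal; plate controls were DMSO negative control for no effect and cytochalasin-D positive control for full effect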
Active calls of the source: *; ? = inconclusive; · = not tested or not shown; + = active, no number; [ ] = dose if it differs, or a comment. Most compounds without a hit are left out; they make up all but 1.2% or so of the library.

SMILES	SDO1 yeast rescue	cytoskel mod	HUVEC tox TNFa	E-sel TNF inh	VCAM1 TNFa inh	Phagocytosis inh
COc1ccccc1C(=O)NNC(=O)c1sccc1-n1cccc1	·	·	·	3	·	·
O=C(COC(=O)CCc1ccc(S(=O)(=O)N2CCOCC2)cc1)NC1CCCCCC1	-1.1	·	·	·	·	3
Cc1ccc(S(=O)(=O)n2nc(-c3ccco3)nc2N)cc1	·	·	·	-3	·	·
COc1ccc(-n2nc3c(c2NC(=O)c2cc(Br)ccc2Cl)CS(=O)C3)cc1 (centres undefined)	0.48	-6	-2	83*	-6	·
O=C(CSc1nnc(-c2ccc(O)cc2)n1Cc1ccccc1)NNC(=O)c1ccc(Br)cc1	0.17	·	·	·	·	-6
Cc1cccc(OCCn2c(S(=O)(=O)O)nc3ccccc32)c1	1	20	-59	-15	15	3
COc1ccc(C2C(C#N)=C(N)Oc3c2oc(CO)cc3=O)c(OC)c1OC (centres undefined)	-0.38	-11	11	·	15	0
CSc1cccc(NC(=O)C2CCN(S(=O)(=O)c3ccc(F)cc3)CC2)c1	-1.4	5	-13	-11	26	2
Cc1ccc(Oc2c(C(N)=O)cc([N+](=O)[O-])cc2[N+](=O)[O-])cc1	-1.4	·	·	·	·	4
Cc1cccnc1N(C(=O)Nc1ccccc1)C1=NCC(C)(C)S1	-0.71	8	57	-5	42*	-1
O=C(NC(Cc1c[nH]c2ccccc12)C(=O)O)c1ccco1 (centres undefined)	1.4	?	100*	7	?	0
CN(C(=O)CSc1nnc(-c2ccncc2)n1Cc1ccccc1)C1CCS(=O)(=O)C1 (centres undefined)	·	·	·	-4	·	·
CCSc1nc2ccccc2n1CC(N)=O	0.54	4	-25	-28	-8	·
Cc1nc2ccccc2n1CCCOc1ccccc1	0.15	-6	88*	-1	62*	·
CCCCCc1ccc(-c2ccc(=O)[nH]n2)cc1	-1.5	-47	18	29	79*	0
CCOc1cc(C(=O)NCc2nnc(SCC(=O)OC)n2C)cc(OCC)c1OCC	-0.2	·	·	71*	·	-1
CCOC(=O)C[n+]1c(C)sc2ccc(OC)cc21	0.93	-2	7	66*	-2	-4
O=C(COc1ccc(-c2nnco2)cc1)NCc1ccccc1Cl	0.48	·	·	77*	·	1
CCOC(=O)Cc1cc(-c2ccc(F)cc2)nc2ccc3ccccc3c12	7.8	·	·	·	·	-6
O=C(NCCc1ccccc1)C(=O)Nc1ccc([N+](=O)[O-])cc1	·	·	·	-12	·	·
CCc1cccc(CC)c1NC(=O)COC(=O)c1cccc(-c2ccc(OC(C)=O)cc2)c1	-0.5	·	·	74*	·	-9
C/C(=N\NS(=O)(=O)c1cccc([N+](=O)[O-])c1)c1cccnc1	·	·	·	-4	·	·
CCn1c(CN2CCN(c3ccc(Cl)cc3)CC2)nc2ccccc21	-1.7	10	-19	14	58*	·
CNC(=S)NNC(=O)c1noc(C)c1C(=O)N1CCN(C(c2ccccc2)c2ccccc2)CC1	·	·	·	16	·	·
c1ccc(-n2c(Sc3cnccn3)nnc2-c2cccs2)cc1	-0.43	-12	9	63*	-3	·
SMILES	SDO1 yeast rescue	cytoskel mod	HUVEC tox TNFa	E-sel TNF inh	VCAM1 TNFa inh	Phagocytosis inh
CN=c1scc(-c2ccc(F)cc2)n1/N=C/c1ccc(O)c(O)c1	·	·	·	57	·	·
CCOC(=O)c1c(NC(C)=O)sc2c(O)cccc12	-2.1	·	·	56*	·	-1
CCOC(=O)c1ccccc1NC(=O)c1ccccc1N(C)S(C)(=O)=O	-0.6	1	·	-28	-26	-1
CCOc1ccccc1C(=O)Nc1ccccc1O	0.34	20	-42	-46	14	-2
C/C(=N\NC(=O)c1cccc(S(=O)(=O)N2CCCC2)c1)c1cccs1	·	·	·	-28	·	·
Cc1cc(NC(=O)CSc2nc(-c3ccco3)cc(C(F)(F)F)n2)no1	-1	-10	46	-2	53*	·
CCCCCOC(=O)Cn1c(SCC(=O)Nc2ccccc2)nc2c1c(=O)[nH]c(=O)n2C	-0.94	-30	-16	74*	-1	0
CCOC(=O)c1nnc(-c2ccc(C)cc2)nc1Oc1ccc(Cl)cc1Cl	-1.7	11	16	63*	9	·
CCn1nnnc1-c1ccc(OC)c(S(=O)(=O)NCc2ccccc2)c1	0.08	26	0	88*	4	8
CS(=O)(=O)N(CC(=O)N1CCCCC1)c1cccc(F)c1	·	·	·	-4	·	·
O=C(COC(=O)CCc1ccc(S(=O)(=O)N2CCOCC2)cc1)NC1CCCC1	0.87	·	·	63*	·	-6
CC1CCCN(c2nc3ccsc3c(=O)s2)C1 (centres undefined)	-2	-21	91*	4	92*	0
Cc1ccc(NC(=O)c2ccc(OC(=O)CCN3C(=O)c4ccccc4C3=O)cc2)cc1	0.43	-9	6	44*	0	0
CCN(CC)c1ccc2cc(-c3nc(-c4ccc(OC)cc4)cs3)c(=O)oc2c1	0.16	·	·	·	·	-14
CCOC(=O)C(=NCCOC)NNc1cc(Cl)ccc1Cl	-0.76	·	·	·	·	-9
COC(=O)c1cc2nc(-c3ccc(OC)cc3)cc(C(F)(F)F)n2n1	0.43	-4	-30	16	16	0
CCOC(=O)Nc1nc(-c2ccccc2)c(C(=O)c2ccccc2)s1	-1.9	0	58	-8	78*	2
O=C(CCN1C(=O)/C(=C\c2ccccc2Cl)SC1=S)N1CCN(c2ccccc2)CC1	1	8	5	58*	5	-1
O=C(C1CCN(S(=O)(=O)N2CCOCC2)CC1)N1CCN(Cc2ccc3c(c2)OCO3)CC1	-0.3	-36	-8	15	2	0
COc1cccc(C(C)NC(=O)c2c(F)cccc2Cl)c1 (centres undefined)	0.2	·	·	61*	·	2
COc1ccc(N2CCN(C(=O)CSc3nnc4c(C)cc5cc(C)ccc5n34)CC2)cc1	-0.48	51*	-14	·	-5	-2
CN=C(Nc1cc(C)nn1CCC#N)c1ccccc1F	-0.2	67*	-14	5	3	0
O=C(c1ccc(Cl)cc1)N1CCCC(c2ccccc2)=N1	-2	15	1	100*	16	·
COc1cccc(C(=O)NC(C)c2ccc(Br)cc2)c1 (centres undefined)	0.35	·	·	·	·	-2
C#CCOCCOCCOCCNc1nc(N2CCN(C(=O)Cn3cc(CC(C)O)nn3)CC2)nc(N2CCN(C(=O)[C@H](C)n3cc(CCCN=C(N)N)nn3)CC2)n1 (some centres undefined)	0.42	·	·	-17	·	·
Cc1nc2ccc(NC(=O)c3cc(S(=O)(=O)N4CCOCC4)ccc3C)cc2s1	0.82	15	-28	92*	3	-1
CCCn1cnc2c(sc3nc4c(cc32)CSC(C)(C)C4)c1=O	-2.3	-13	86*	-5	20	-1
c1ccc(-c2cnn3c(-c4ccccc4)c(-c4ccccc4)nc3n2)cc1	-0.83	·	·	-3	·	-5
CCC(/C=C1\Sc2ccc(OC)cc2N1CCO)=C\c1sc2ccc(OC)cc2[n+]1CCO	0.21	·	·	·	·	+[fluoresces]
CCO/C(=C/c1sc2ccc(OC)cc2[n+]1CCCS(=O)(=O)[O-])CC	1.1	2	-21	-30	14	·
